PubChem BioAssay AID1159580 (chemical genetic matrix, 2015)
Among all 5,500 compounds or so, about 2,000 (36%) were called active. Inconclusive results (about 18%) are left out. No stated cut-off is given here; in the data, active means normalized growth mostly below about 0.91 (no sharp cut-off); inconclusive means no clear call, values can overlap the other calls; inactive means mostly above about 0.92. This is one part of the list.

Assay: chemical genetic growth profiling, strain panel (AID 1159580);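 further: tested at 20 µM; growth read once vehicle control cultures reached saturation at 30 °C; 1 = growth at the plate median or of vehicle wells; lower values mean less growth of the strain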
Conditions: growth OD

Measured: normalized growth

NC(=NCCC[C@H](N)C(=O)O)N[N+](=O)[O-]
inactive: S. cerevisiae deletion strains, locus YJL187C, strain SWE1 (second series), hits give low values 0.983 | S. cerevisiae deletion strains, locus YJR043C, strain POL32, hits give low values 0.995 | S. cerevisiae deletion strains, locus YKL009W, strain mrt4, hits give low values 1 | S. cerevisiae deletion strains, locus YKL068W, hits give low values 0.997 | S. cerevisiae deletion strains, locus YKL085W, strain MDH1 (second series), hits give low values 0.982 | S. cerevisiae deletion strains, locus YKL085W, strain MDH1, hits give low values 0.982 | S. cerevisiae deletion strains, locus YKL160W, strain elf1, hits give low values 1.01 | S. cerevisiae deletion strains, locus YKL190W, strain CNB1, hits give low values 0.99 | S. cerevisiae deletion strains, locus YKR001C, strain vps1, hits give low values 0.98 | S. cerevisiae deletion strains, locus YKR026C, strain gcn3, hits give low values 1.01 | S. cerevisiae deletion strains, locus YKR091W, strain srl3, hits give low values 1.02 | S. cerevisiae deletion strains, locus YLL001W, strain dnm1, hits give low values 1.02 | S. cerevisiae deletion strains, locus YLL026W, hits give low values 1.02 | S. cerevisiae deletion strains, locus YLL041C, strain sdh2, hits give low values 1.02 | S. cerevisiae deletion strains, locus YLR027C, strain aat2, hits give low values 1.03 | S. cerevisiae deletion strains, locus YLR039C, strain RIC1, hits give low values 0.971 | S. cerevisiae deletion strains, locus YLR058C, strain SHM2, hits give low values 1.01 | S. cerevisiae deletion strains, locus YLR102C, strain apc9, hits give low values 1.01 | S. cerevisiae deletion strains, locus YLR221C, strain rsa3, hits give low values 0.985 | S. cerevisiae deletion strains, locus YLR258W, strain gsy2, hits give low values 1.02 | S. cerevisiae deletion strains, locus YLR262C, strain YPT6 (second series), hits give low values 1.04 | S. cerevisiae deletion strains, locus YLR262C, strain YPT6, hits give low values 1.06 | S. cerevisiae deletion strains, locus YLR268W, strain sec22, hits give low values 1 | S. cerevisiae deletion strains, locus YLR320W, strain mms22, hits give low values 1.03 | S. cerevisiae deletion strains, locus YLR330W, strain CHS5, hits give low values 1.01 | S. cerevisiae deletion strains, locus YLR342W, strain FKS1 (second series), hits give low values 1.03 | S. cerevisiae deletion strains, locus YLR342W, strain FKS1, hits give low values 1.02 | S. cerevisiae deletion strains, locus YLR357W, strain rsc2, hits give low values 1.06 | S. cerevisiae deletion strains, locus YLR370C, strain arc18, hits give low values 1.02 | S. cerevisiae deletion strains, locus YLR371W, strain rom2, hits give low values 0.997 | S. cerevisiae deletion strains, locus YLR384C, strain iki3, hits give low values 1.03 | S. cerevisiae deletion strains, locus YLR418C, strain cdc73, hits give low values 1.04 | S. cerevisiae deletion strains, locus YML016C, strain PPZ1, hits give low values 1 | S. cerevisiae deletion strains, locus YML032C, strain rad52, hits give low values 0.989 | S. cerevisiae deletion strains, locus YML120C, strain ndi1, hits give low values 1.02 | S. cerevisiae deletion strains, locus YML124C, strain tub3, hits give low values 1 | S. cerevisiae deletion strains, locus YMR058W, strain fet3, hits give low values 1.04 | S. cerevisiae deletion strains, locus YMR078C, strain ctf18, hits give low values 0.997 | S. cerevisiae deletion strains, locus YMR125W, strain sto1, hits give low values 1.01 | S. cerevisiae deletion strains, locus YMR129W, hits give low values 1.02 | S. cerevisiae deletion strains, locus YMR205C, strain PFK2, hits give low values 1.03 | S. cerevisiae deletion strains, locus YMR223W, strain ubp8, hits give low values 1.05 | S. cerevisiae deletion strains, locus YMR231W, strain pep5, hits give low values 1.01 | S. cerevisiae deletion strains, locus YMR307W, strain GAS1, hits give low values 0.982 | S. cerevisiae deletion strains, locus YNL067W, strain RPL9B, hits give low values 0.973 | S. cerevisiae deletion strains, locus YNL071W, strain lat1, hits give low values 1.01 | S. cerevisiae deletion strains, locus YNL128W, strain TEP1, hits give low values 1.01 | S. cerevisiae deletion strains, locus YNL153C, strain GIM3, hits give low values 0.975 | S. cerevisiae deletion strains, locus YNL209W, strain ssb2, hits give low values 1.03 | S. cerevisiae deletion strains, locus YNL233W, strain BNI4, hits give low values 0.968 | S. cerevisiae deletion strains, locus YNL248C, strain rpa49, hits give low values 1.01 | S. cerevisiae deletion strains, locus YNL271C, strain bni1, hits give low values 1.01 | S. cerevisiae deletion strains, locus YNL298W, strain CLA4, hits give low values 1.01 | S. cerevisiae deletion strains, locus YNL307C, strain MCK1, hits give low values 1.01 | S. cerevisiae deletion strains, locus YNL322C, strain KRE1 (second series), hits give low values 1.03 | S. cerevisiae deletion strains, locus YNL322C, strain KRE1, hits give low values 0.994 | S. cerevisiae deletion strains, locus YNR049C, strain mso1, hits give low values 1.02 | S. cerevisiae deletion strains, locus YNR052C, strain pop2, hits give low values 1.01 | S. cerevisiae deletion strains, locus YOL006C, strain TOP1, hits give low values 0.974 | S. cerevisiae deletion strains, locus YOL012C, strain htz1 2.01 | S. cerevisiae deletion strains, locus YOL147C, strain pex11, hits give low values 1 | S. cerevisiae deletion strains, locus YOR001W, strain rrp6, hits give low values 1.04 | S. cerevisiae deletion strains, locus YOR061W, strain CKA2, hits give low values 1 | S. cerevisiae deletion strains, locus YOR069W, strain VPS5, hits give low values 1.01 | S. cerevisiae deletion strains, locus YOR070C, strain gyp1, hits give low values 1.02 | S. cerevisiae deletion strains, locus YOR080W, strain dia2, hits give low values 1.02 | S. cerevisiae deletion strains, locus YOR083W, strain WHI5, hits give low values 1.03 | S. cerevisiae deletion strains, locus YOR106W, strain vam3, hits give low values 1.05 | S. cerevisiae deletion strains, locus YOR136W, strain idh2, hits give low values 0.997 | S. cerevisiae deletion strains, locus YOR144C, strain elg1, hits give low values 1 | S. cerevisiae deletion strains, locus YOR184W, strain ser1, hits give low values 1.02 | S. cerevisiae deletion strains, locus YOR265W, strain rbl2, hits give low values 1.02 | S. cerevisiae deletion strains, locus YOR270C, strain vph1, hits give low values 1.04 | S. cerevisiae deletion strains, locus YOR290C, strain snf2, hits give low values 1.02 | S. cerevisiae deletion strains, locus YOR316C, strain cot1, hits give low values 1.01 | S. cerevisiae deletion strains, locus YPL051W, strain arl3, hits give low values 1.02 | S. cerevisiae deletion strains, locus YPL055C, strain LGE1, hits give low values 0.95 | S. cerevisiae deletion strains, locus YPL078C, strain atp4, hits give low values 1.03 | S. cerevisiae deletion strains, locus YPL106C, strain sse1, hits give low values 1.04 | S. cerevisiae deletion strains, locus YPL240C, strain hsp82, hits give low values 1.01 | S. cerevisiae deletion strains, locus YPL241C, strain CIN2, hits give low values 1 | S. cerevisiae deletion strains, locus YPR119W, strain clb2, hits give low values 0.997 | S. cerevisiae deletion strains, locus YPR141C, strain kar3, hits give low values 0.998 | S. cerevisiae deletion strains, locus YPR163C, strain tif3, hits give low values 0.997 | S. cerevisiae deletion strains, locus YPR167C, strain met16, hits give low values 0.999 | S. cerevisiae deletion strains, strain wtn01, hits give low values 1 | S. cerevisiae strains, strain wild type, hits give low values 1
